The results in this text go back to PubChem BioAssay (NCI).

About 79,000 compounds went through this panel and 15% of them were active in at least one assay; those are over-represented in the sample as a whole. Values without a mark were called inactive. Activity calls are given as the source filed them. Rule as the data show it: active = growth inhibition above about 70%; inactive = the rest.

This test is described as follows: NCI Yeast Anticancer Drug Screen. Data for the rad18 strain (AID 177). The conditions noted are these: S. cerevisiae rad18 mutant growth inhibition; at 33.0 µM; active compounds read high. In a few lines: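 Compounds are applied to a repair-deficient yeast strain, and growth is compared with that of vehicle-treated cultures to give percent inhibition.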
`CCCc1cc(C(=O)OCC)cc(CCC)c1O`: the growth inhibition is -1%. With `CC(C)[N+]([O-])(CCCNc1c2ccccc2nc2cccc([N+](=O)[O-])c12)C(C)C`, the growth inhibition was 97% (active). Turning to `COc1cc2c3c(cccc3c1)C(=O)N(CCN(C)C)C2=O`, the growth inhibition is -15%. On to `NC(=O)NN=C(CS)CS`, for which the growth inhibition was 61%. `Cc1ccc(NC(=O)/C(Cl)=C(\Cl)C(=O)O)cc1C`: the growth inhibition was 99% (active).

As for `CCN(CC)CC[n+]1ccc2c(C)c3[nH]c4ccc(O)cc4c3c(C)c2c1`, the growth inhibition is 12%. With `CC(CC(C)(C)[N+](C)(C)C)[N+](C)(C)C` (stereo unspecified), the growth inhibition is 15%. For `COc1ccc(OC)c2cc3ccccc3cc12`, the growth inhibition was 24%. For the molecule `Nc1ncncc1C(C1=C(O)COC1=O)C1=C(O)COC1=O`, the growth inhibition is -3%.

For `CSC1=NNC(SC)=NN1`, the growth inhibition was 93% (active). On to `Cc1c(Cl)ccc2c1S(=O)(=O)c1cccc(Cl)c1-2`, for which the growth inhibition is -1%.

For `[O-][n+]1c2ccc(O)cc2nc2ccc(Cl)cc21`, the growth inhibition is 79% (active). As for `COc1ccc2ccc3ccccc3c2c1C=O`, the growth inhibition was 9%. The value for `Nc1ccc2c(c1)C(=O)c1cccc(N)c1C2=O` was 97% (active). Consider `O=C(c1ccc(Cl)cc1Cl)C(Cl)Cl`, for which the growth inhibition was 76% (active). Take `COc1cc(C(=O)/C=C/c2ccccc2O)ccc1O`: the growth inhibition is 98% (active).

Consider `O=Cc1cccc2ccc3ccccc3c12`, for which the growth inhibition is 43%. Turning to `O=C(Nc1ccc(Cl)cc1)OCC#CCCl`, the growth inhibition was 10%. As for `Cn1ccnc1Oc1ccc(Cl)cc1`, the figure is 55%; as for `c1ccc2c(c1)C(=NCCCN1CCCCCC1)c1cccn1-2`, 1%. Consider `C/C(=N\O)C1CC2C=C(C#N)C1N(Cc1ccccc1)C2` (stereo unspecified), for which the growth inhibition is 77% (active).
